{"source": "PubChem BioAssay (NCATS)", "system": "CRL-7250", "test": "Cytotoxic Profiling of Annotated Libraries Using Quantitative High-Throughput Screening (AID 1296008); further: nearly all actives have a fitted effect of over 60% in size", "details": "Five cell lines viability, CellTiter-Glo ATP luminescence, 48-72 h; max response: active compounds read low", "procedure,_shortened": "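Cytotoxicity was measured as CellTiter-Glo ATP luminescence, read after 10 min at room temperature. Compound treatment of the cells lasted 48 or 72 hr at 37 degrees Celsius in a qHTS format.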", "note": "Records with an inconclusive call do not appear. Unmarked numbers belong to inactive results. Calls of active or inactive are those of the source. The call rests on the fitted dose curve; in most records, active means well fitted inhibition curve with a large enough effect; inconclusive means small, poorly fitted or top-dose-only effect; inactive means flat fitted curve, though single readings scatter. On the % scale 0 is the no-effect control and ±100 the full control effect; potency means the concentration at half of the fitted maximal effect.", "data": [{"compound": "COc1ccccc1NC(=O)OCC1CCN(C(=O)OC(C)(C)C)CC1", "values": [{"measurement": "max response", "value": -0.083, "unit": "%"}]}, {"compound": "CC1(C)CCC2(C(=O)OC3OC(CO)C(O)C(O)C3O)CCC3(C)C(=CCC4C5(C)CCC(OC6OC(C(=O)O)C(OC7OC(CO)C(O)C(O)C7O)C(OC7OC(CO)C(O)C(O)C7O)C6O)C(C)(C)C5CCC43C)C2C1", "note": "(centres undefined)", "values": [{"measurement": "max response", "value": 3.03, "unit": "%"}]}, {"compound": "O=C(NCc1ccc(F)cc1)C(=O)c1c[nH]c2ccccc12", "values": [{"measurement": "outcome", "value": "inactive"}]}, {"compound": "COc1c2c(c(C)c3c1C(=O)OC3)O[C@@]1(C)CC(O)C(C(C)(C)O)[C@](C)(CCC(=O)O)[C@H]1C2", "note": "(some centres undefined)", "values": [{"measurement": "outcome", "value": "inactive"}]}, {"compound": "CC1=C(COC2OC(CO)C(O)C(O)C2O)C(C(CO)C(=O)O)CC1", "note": "(centres undefined)", "values": [{"measurement": "max response", "value": 2.58, "unit": "%"}]}, {"compound": "CC(C)(C)Nc1nc2cc(Cl)c(Cl)cc2nc1S(C)(=O)=O", "values": [{"measurement": "Potency", "value": "16.4 µM (active)"}]}, {"compound": "Nc1nc2c(ncn2[C@@H]2O[C@H](CO)[C@@H](O)[C@H]2O)c(=O)[nH]1", "values": [{"measurement": "max response", "value": -5, "unit": "%"}]}, {"compound": "O=S(=O)(NC1CCC(c2cc(F)ccc2F)(S(=O)(=O)c2ccc(Cl)cc2)CC1)C(F)(F)F", "note": "(centres undefined)", "values": [{"measurement": "outcome", "value": "inactive"}]}, {"compound": "CC[C@H](C)[C@H](NC(=O)[C@H]([C@@H](C)CC)N(C)C(C)=O)C(=O)N[C@H](C(=O)N[C@@H](CC(C)C)C(=O)[C@@]1(C)CO1)[C@@H](C)O", "values": [{"measurement": "Potency", "value": "0.0291 µM (active)"}]}, {"compound": "COc1ccc(C2COc3cc(O)ccc3C2)c(O)c1", "note": "(centres undefined)", "values": [{"measurement": "max response", "value": -2.17, "unit": "%"}]}, {"compound": "Cc1[nH]nc(C(F)(F)F)c1Cc1sc2c(c1C(=O)N1C[C@](C)(O)CO1)c(=O)n(C)c(=O)n2C(C)C", "values": [{"measurement": "max response", "value": -0.426, "unit": "%"}]}, {"compound": "CC(C)(C)Nc1nc(Nc2ccc(C(N)=O)cc2)cc(N)c1C#N", "values": [{"measurement": "Potency", "value": "13 µM (active)"}]}, {"compound": "COc1cccc2cc3c(c(O[C@@H]4O[C@H](CO[C@@H]5O[C@H](CO)[C@@H](O)[C@H](O)[C@H]5O)[C@@H](O)[C@H](O)[C@H]4O)c12)C(C)OC3=O", "note": "(some centres undefined)", "values": [{"measurement": "max response", "value": -0.694, "unit": "%"}]}, {"compound": "CC(=O)N[C@@H](C(=O)O[C@H]1CCC(C)(C)[C@@H]2CCC3=C(COC3=O)[C@@]12C)C(C)C", "values": [{"measurement": "max response", "value": -2.03, "unit": "%"}]}, {"compound": "CC1OC(O[C@H]2CC[C@@]3(C)C(CC[C@]4(C)C3CC=C3C5CC(C)(C)CC[C@]5(C(=O)OC5OC(CO)C(OC6OC(COC7OCC(O)C(O)C7O)C(O)C(O)C6O)C(O)C5O)CC[C@]34C)C2(C)C)C(O)C(O)C1OC1OCC(OC2OCC(O)C(O)C2O)C(O)C1O", "note": "(some centres undefined)", "values": [{"measurement": "max response", "value": -5.53, "unit": "%"}]}, {"compound": "CC(C)=CCC[C@](C)(O[C@@H]1O[C@H](CO[C@@H]2O[C@H](CO)[C@@H](O)[C@H](O)[C@H]2O)[C@@H](O)[C@H](O)[C@H]1O)C1CC[C@]2(C)[C@@H]1[C@H](O)CC1[C@@]3(C)CC[C@H](O[C@@H]4O[C@H](CO)[C@@H](O)[C@H](O)[C@H]4O[C@@H]4O[C@H](CO)[C@@H](O)[C@H](O)[C@H]4O)C(C)(C)[C@@H]3CC[C@]12C", "note": "(some centres undefined)", "values": [{"measurement": "max response", "value": -3.43, "unit": "%"}]}, {"compound": "O=C(O)COCCN1CCN([C@H](c2ccccc2)c2ccc(Cl)cc2)CC1", "values": [{"measurement": "max response", "value": 2.26, "unit": "%"}]}, {"compound": "Cc1ccccc1CN1C2=NCCN2C(=O)C2=C1CCN(Cc1ccccc1)C2", "values": [{"measurement": "max response", "value": -16.8, "unit": "%"}]}, {"compound": "Cc1cc(C)cc(C(=O)NOCCCCCC(=O)NO)c1", "values": [{"measurement": "Potency", "value": "8.2 µM (active)"}]}, {"compound": "O=C(O)c1cc(-c2c(-c3ccccc3)nn3ccccc23)n[nH]c1=O", "values": [{"measurement": "outcome", "value": "inactive"}]}, {"compound": "OC[C@H]1O[C@@H](OCCc2ccccc2)[C@H](O[C@@H]2OC[C@](O)(CO)[C@H]2O)[C@@H](O)[C@@H]1O", "values": [{"measurement": "max response", "value": -6.82, "unit": "%"}]}, {"compound": "C/C=C/C1=CC2=C(CO1)C(=O)C(C)(O)C(OC(=O)c1c(C)cc(OC)cc1O)C2", "note": "(centres undefined)", "values": [{"measurement": "max response", "value": -7.89, "unit": "%"}]}, {"compound": "O=C(CN1C(=O)C2(CCCC2)NCC1c1cc(F)cc(F)c1)Nc1ccc2c(c1)CC1(C2)C(=O)Nc2ncccc21", "note": "(centres undefined)", "values": [{"measurement": "outcome", "value": "inactive"}]}, {"compound": "CCC(O)(C(=O)OCc1ccccc1NC(=O)CCC(=O)O)C(C)O", "note": "(centres undefined)", "values": [{"measurement": "outcome", "value": "inactive"}]}, {"compound": "CC12CCC3c4ccc(O)cc4CCC3C1CC(OC1OC(C(=O)O)C(O)C(O)C1O)C2O", "note": "(centres undefined)", "values": [{"measurement": "max response", "value": -23.2, "unit": "%"}]}, {"compound": "CC(C)(O)/C=C/CC(C)(O)C1C(O)CC2(C)C3CCC4C(C)(C)C(=O)CCC4(C)C3CCC12C", "note": "(centres undefined)", "values": [{"measurement": "max response", "value": -2.19, "unit": "%"}]}, {"compound": "COc1cc2c(NC3CCN(CC4CCCCC4)CC3)nc(N3CCCN(C(C)C)CC3)nc2cc1OCCCN1CCCCC1", "values": [{"measurement": "Potency", "value": "4.61 µM (active)"}]}, {"compound": "C#CCN(Cc1cc2c(=O)n(C)c(CN3CCN(C)CC3)nc2cc1Cl)c1ccc(C(=O)NCc2cccnc2)cc1", "values": [{"measurement": "Potency", "value": "0.0082 µM (active)"}]}, {"compound": "O=C(O)c1ccccc1NC(=O)N1CCC(c2ccccc2C(F)(F)F)CC1", "values": [{"measurement": "outcome", "value": "inactive"}]}, {"compound": "CCCC1(c2ccccc2)NC(=O)N(CC(=O)N(C)Cc2c(F)cccc2Cl)C1=O", "note": "(centres undefined)", "values": [{"measurement": "max response", "value": -1.75, "unit": "%"}]}, {"compound": "COC(=O)C1=CO[C@@H](O[C@@H]2O[C@H](CO)[C@@H](O)[C@H](O)[C@H]2O)[C@@H]2C(CO)=CC[C@]12O", "values": [{"measurement": "max response", "value": -2.05, "unit": "%"}]}, {"compound": "C=C(C(=O)O)C1CC(O)C2(C)CCCC(=C)C2C1", "note": "(centres undefined)", "values": [{"measurement": "max response", "value": -4.23, "unit": "%"}]}, {"compound": "C[C@@H]1CN(Cc2ncccn2)C[C@H]1c1nc2c(cnn2C2CCOCC2)c(=O)[nH]1", "values": [{"measurement": "max response", "value": 1.7, "unit": "%"}]}, {"compound": "OC[C@H]1O[C@@H](OCCc2ccc(O)cc2)[C@H](O[C@@H]2OC[C@](O)(CO)[C@H]2O)[C@@H](O)[C@@H]1O", "values": [{"measurement": "max response", "value": -6.14, "unit": "%"}]}, {"compound": "CCc1cccc(CC)c1NC(=O)c1nn(C)c2c1CCc1cnc(Nc3ccc(C(=O)NC4CCN(C)CC4)cc3OC(F)(F)F)nc1-2", "values": [{"measurement": "max response", "value": -0.147, "unit": "%"}]}, {"compound": "Cn1nc(C(C)(C)C)cc1C(=O)NC(Cc1cccc(Cl)c1)C(=O)NCC#N", "note": "(centres undefined)", "values": [{"measurement": "outcome", "value": "inactive"}]}, {"compound": "C[C@@H]1C(=O)O[C@H]2C[C@]34[C@H]5C[C@@H](C(C)(C)C)[C@]36[C@@H](OC(=O)[C@H]6O)O[C@]4(C(=O)O5)[C@]21O", "values": [{"measurement": "max response", "value": -0.0261, "unit": "%"}]}, {"compound": "CC(=O)OC1C(O)C2C(C)C3=CC(=O)OC3(O)CC2C2(C)CCCC(C)(CO)C12", "note": "(centres undefined)", "values": [{"measurement": "outcome", "value": "inactive"}]}, {"compound": "CC(C)C(CO)Nc1nc(Nc2ccc(C(=O)O)c(Cl)c2)c2ncn(C(C)C)c2n1", "note": "(centres undefined)", "values": [{"measurement": "outcome", "value": "inactive"}]}, {"compound": "CC1=CCC(C(C)(C)O[C@@H]2O[C@H](CO[C@@H]3O[C@@H](C)[C@H](O)[C@@H](O)[C@H]3O)[C@@H](O)[C@H](O)[C@H]2O)CC1", "note": "(some centres undefined)", "values": [{"measurement": "max response", "value": -8.36, "unit": "%"}]}, {"compound": "C[C@@H]1O[C@@H](O[C@H]2[C@H](OC(=O)[C@]34CCC(C)(C)C[C@H]3C3=CCC5[C@@]6(C)C[C@H](O)[C@H](O[C@@H]7O[C@H](CO)[C@@H](O)[C@H](O)[C@H]7O)[C@@](C)(CO)C6[C@H](O)C[C@@]5(C)[C@]3(C)C[C@H]4O)OC[C@H](O)[C@@H]2O)[C@H](O)[C@H](O)[C@H]1O[C@@H]1OC[C@@H](O)[C@H](O[C@H]2OC[C@](O)(CO)[C@H]2O)[C@H]1O", "note": "(some centres undefined)", "values": [{"measurement": "outcome", "value": "inactive"}]}, {"compound": "C#CCN(Cc1cc2c(=O)[nH]c(C)nc2cc1Br)c1ccc(C(=O)NCc2cccnc2)cc1", "values": [{"measurement": "Potency", "value": "0.0517 µM (active)"}]}, {"compound": "C[C@@H]1O[C@@H](O[C@H]2[C@H](O[C@H]3CC[C@@]4(C)C(CC[C@]5(C)C4CC=C4[C@@H]6CC(C)(C)CC[C@]6(C(=O)O[C@@H]6OC[C@H](O)[C@H](O)[C@H]6O[C@@H]6O[C@@H](C)[C@H](O[C@@H]7O[C@H](CO)[C@@H](O)[C@H](O)[C@H]7O)[C@H](O)[C@H]6O)[C@H](O)C[C@]45C)C3(C)C)O[C@H](CO)[C@@H](O[C@@H]3OC[C@@H](O)[C@H](O)[C@H]3O)[C@@H]2O)[C@H](O)[C@H](O)[C@H]1O", "note": "(some centres undefined)", "values": [{"measurement": "outcome", "value": "inactive"}]}, {"compound": "C=C1C(=O)OC2CC3(C)C(CC12)C(C)=CC(O)C3OC(C)=O", "note": "(centres undefined)", "values": [{"measurement": "max response", "value": -3.42, "unit": "%"}]}]}
